In paper PMC4336329 (PLoS ONE, 2015):
In all, about 310,000 compounds went through this assay and about 14,000 (4.5%) showed an effect of 50% or more. Effects have a minus sign here. Shown is part of a subset that was picked to be rich in strong results.

target: human ether-à-go-go-related gene (hERG) potassium channel (human, UniProt Q12809); assay: primary screen, population patch clamp on CHO cells stably expressing hERG; higher = less effect of the substance
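Further: peak tail current of the secondary pulse compared with the same well before compound.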

Chain of human ether-à-go-go-related gene (hERG) potassium channel (Q12809 whole entry, looked up): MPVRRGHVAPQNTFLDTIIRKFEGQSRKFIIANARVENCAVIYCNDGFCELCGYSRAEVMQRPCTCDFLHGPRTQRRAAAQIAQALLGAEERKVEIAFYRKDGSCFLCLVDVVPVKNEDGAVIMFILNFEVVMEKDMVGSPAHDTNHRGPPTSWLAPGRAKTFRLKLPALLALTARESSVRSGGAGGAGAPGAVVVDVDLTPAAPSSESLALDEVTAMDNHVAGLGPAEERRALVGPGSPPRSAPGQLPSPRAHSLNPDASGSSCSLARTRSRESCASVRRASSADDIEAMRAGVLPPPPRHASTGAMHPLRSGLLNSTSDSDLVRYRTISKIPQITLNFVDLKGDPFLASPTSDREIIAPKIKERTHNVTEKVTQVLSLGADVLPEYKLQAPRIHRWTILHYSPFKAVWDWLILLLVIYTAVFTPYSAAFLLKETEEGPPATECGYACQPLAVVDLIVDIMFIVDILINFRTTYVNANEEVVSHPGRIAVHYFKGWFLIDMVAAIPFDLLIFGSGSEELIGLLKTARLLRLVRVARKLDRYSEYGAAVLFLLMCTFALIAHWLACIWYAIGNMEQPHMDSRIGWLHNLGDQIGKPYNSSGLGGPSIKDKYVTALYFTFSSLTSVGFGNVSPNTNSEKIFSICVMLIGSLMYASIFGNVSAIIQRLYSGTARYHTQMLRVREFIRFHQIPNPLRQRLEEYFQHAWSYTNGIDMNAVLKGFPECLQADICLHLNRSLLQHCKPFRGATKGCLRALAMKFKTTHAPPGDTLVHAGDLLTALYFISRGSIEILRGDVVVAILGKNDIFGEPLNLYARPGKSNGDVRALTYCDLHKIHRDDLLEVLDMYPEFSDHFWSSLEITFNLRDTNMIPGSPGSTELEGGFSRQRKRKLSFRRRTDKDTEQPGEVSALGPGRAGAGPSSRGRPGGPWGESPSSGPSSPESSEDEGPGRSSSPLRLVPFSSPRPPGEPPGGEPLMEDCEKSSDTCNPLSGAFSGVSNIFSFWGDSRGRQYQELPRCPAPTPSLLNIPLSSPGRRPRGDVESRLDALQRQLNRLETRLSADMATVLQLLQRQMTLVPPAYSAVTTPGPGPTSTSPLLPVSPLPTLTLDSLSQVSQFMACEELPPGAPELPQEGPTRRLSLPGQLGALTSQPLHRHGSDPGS

Compared with `COc1ccc(CC(=O)N(C)C2CCCN(Cc3ccccc3F)C2)cc1OC` (centres unmarked), `COc1ccc(CCN2CN(S(=O)(=O)c3ccccc3)c3nc4ccccc4nc32)cc1OC` is higher in “hERG current change (%, negative = inhibition) at 10uM” value: -4.9% for the first, -0.784% for the second.

First: CCOC(=O)C1CSC(CC(=O)Nc2ccc(Cl)c(Cl)c2)C(=O)N1 (centres unmarked)
Second: O=C(COc1ccccc1C(=O)NCC1CCCO1)Nc1ccc(Cl)cc1Cl (centres unmarked)
The “hERG current change (%, negative = inhibition) at 10uM” value of the first is lower: -24.2% for the first, -14% for the second.

Going from `COc1ccc(CCC(=O)OCC(=O)Nc2sccc2C(N)=O)cc1` to `NC(=O)NCCCC(=O)OCC(=O)c1ccc2ccccc2c1`, the “hERG current change (%, negative = inhibition) at 10uM” value rises from -5.4% to 13.4%.

First: O=[N+]([O-])c1ccc(N2CCCCC2)cc1
Second: CN1CCCN(c2ccc([N+](=O)[O-])cc2)CC1
The “hERG current change (%, negative = inhibition) at 10uM” value of the first is higher: -16.5% for the first, -66% for the second.

Compared with `CC(=O)OCC(=O)N1CCN(c2ccc([N+](=O)[O-])cc2)CC1`, `COCC(=O)N1CCN(c2ccc([N+](=O)[O-])cc2)CC1` is higher in “hERG current change (%, negative = inhibition) at 10uM” value: -63.3% for the first, -62.7% for the second.

First: COc1cc2c(cc1OC)CN(c1ccc([N+](=O)[O-])c(C(F)(F)F)c1)CC2
Second: CC(=O)N1CCN(c2ccc(Oc3ccc([N+](=O)[O-])c(C(F)(F)F)c3)cc2)CC1
The “hERG current change (%, negative = inhibition) at 10uM” value of the first is higher: -8.39% for the first, -59.9% for the second.

First: CCOC(=O)N1CCN(C(=O)COc2ccc([N+](=O)[O-])cc2)CC1
Second: CCOC(=O)C1CCN(C(=O)COc2ccc([N+](=O)[O-])cc2)CC1
The “hERG current change (%, negative = inhibition) at 10uM” value of the first is higher: -43% for the first, -60.8% for the second.

First: O=C(OCC(=O)N1CCN(c2ccccc2)CC1)c1cccc([N+](=O)[O-])c1
Second: O=C(Cc1ccccc1[N+](=O)[O-])OCC(=O)N1CCN(c2ccccc2)CC1
The “hERG current change (%, negative = inhibition) at 10uM” value of the first is lower: -28.2% for the first, -6.16% for the second.

Compared with `COc1ccc(N2CCN(c3ccc(C(=O)O)cc3[N+](=O)[O-])CC2)cc1`, `COc1ccc(N2CCN(C(=O)c3cc([N+](=O)[O-])ccc3N3CCN(CCO)CC3)CC2)cc1` is lower in “hERG current change (%, negative = inhibition) at 10uM” value: 11% for the first, -24.6% for the second.

First: CCOC(=O)C1CCN(C(=O)COc2ccc(Br)cc2)CC1
Second: CCOCC(=O)N1CCN(c2ccc(F)cc2)CC1
The “hERG current change (%, negative = inhibition) at 10uM” value of the first is lower: -32.1% for the first, -15.9% for the second.

Going from `CN1CCCN(c2ccc([N+](=O)[O-])nc2)CC1` to `CN1N=C(C(=O)N2CCN(c3ccc([N+](=O)[O-])cc3)CC2)CCC1=O`, the “hERG current change (%, negative = inhibition) at 10uM” value falls from 2.45% to -73%.

First: Cc1c(C(=O)Nc2ccc3c4c(cccc24)CC3)cccc1[N+](=O)[O-]
Second: O=C(Nc1ccc(O)cc1C(=O)O)c1ccc2c(c1)C(=O)N(Cc1ccco1)C2=O
The “hERG current change (%, negative = inhibition) at 10uM” value of the first is higher: 9.1% for the first, -16.8% for the second.

Going from `Cc1cccc(-c2oc3ccc(-c4ccc5c(c4)OCO5)cc3c2C(=O)OCc2ccc(O)cc2)c1` to `Cc1cccc(-n2c(SCC(=O)Nc3ccc4c(c3)OCO4)nnc2-c2ccoc2C)c1`, the “hERG current change (%, negative = inhibition) at 10uM” value falls from 6.27% to -0.162%.

Going from `c1ccc(-c2nn[nH]n2)nc1` to `Cc1cc(C)n2nc(NCc3ccccc3)nc2n1`, the “hERG current change (%, negative = inhibition) at 10uM” value falls from 9.49% to -9.34%.

First: Cc1cccc(NC(=S)NCCC(c2ccccc2)c2ccccc2)c1
Second: COc1ccc(C)cc1NC(=O)C(OC(=O)c1ccc(Cl)c(S(=O)(=O)N(C)c2ccccc2)c1)c1ccccc1 (centres unmarked)
The “hERG current change (%, negative = inhibition) at 10uM” value of the first is higher: 12% for the first, -0.711% for the second.

Going from `CCn1c(-c2cc(OC)c(OC)c(OC)c2)n[nH]c1=S` to `COc1ccc(CNc2nc3nc(C)c(Cl)c(C)n3n2)cc1OC`, the “hERG current change (%, negative = inhibition) at 10uM” value falls from 12.1% to -7.54%.

First: COc1cccc(CNC(=O)CCCn2nc(C)c3c(C)n(-c4ccccc4)nc3c2=O)c1
Second: CNC(=O)CSc1nnc(-c2ccco2)n1-c1cccc(OC)c1
The “hERG current change (%, negative = inhibition) at 10uM” value of the first is lower: -10% for the first, -0.723% for the second.

First: Cc1ccc(/C([O-])=C(/C(=S)NCc2ccco2)[n+]2ccccc2)cc1[N+](=O)[O-]
Second: c1ccc(Nc2c(-c3ccco3)nc3ccccn23)cc1
The “hERG current change (%, negative = inhibition) at 10uM” value of the first is lower: -18% for the first, 9.75% for the second.

Compared with `CC(C)C(=O)NNS(=O)(=O)c1ccccc1[N+](=O)[O-]`, `CC(NC(=O)Cc1ccccc1F)c1ccc(F)cc1` (centres unmarked) is higher in “hERG current change (%, negative = inhibition) at 10uM” value: 3.1% for the first, 6.9% for the second.

Going from `CN1N=C(C(=O)N2CCCC(N3CCN(c4ccc(F)cc4)CC3)C2)CCC1=O` (centres unmarked) to `CCOCC(=O)N1CCN(c2ccc([N+](=O)[O-])cc2)CC1`, the “hERG current change (%, negative = inhibition) at 10uM” value falls from 2.78% to -71.8%.

Going from `COc1ccc(N=C2SC(C(=O)O)CC(=O)N2C)cc1` (centres unmarked) to `COc1ccc(N=C2SC(C(=O)N3CCN(c4ccccc4)CC3)CC(=O)N2C)cc1` (centres unmarked), the “hERG current change (%, negative = inhibition) at 10uM” value falls from 1.4% to -13%.

Going from `CCOCC(=O)N1CCN(c2cccc(Cl)c2)CC1` to `COCC(=O)N1CCN(c2cccc(Cl)c2)CC1`, the “hERG current change (%, negative = inhibition) at 10uM” value falls from 8.4% to -8.46%.

Going from `COc1ccc(N=C2SC(C(=O)N3CCN(c4ccc([N+](=O)[O-])cc4)CC3)CC(=O)N2C)cc1` (centres unmarked) to `CSC(=NC#N)N1CCN(c2ccc([N+](=O)[O-])cc2)CC1`, the “hERG current change (%, negative = inhibition) at 10uM” value falls from -68.2% to -77%.

Compared with `CCOc1ccc2[nH]c(=O)c(CN(CCO)C(=O)c3ccccc3F)cc2c1`, `CSCC[C@H](NC(=O)COc1ccc(Cl)cc1)c1nc2ccccc2[nH]1` is lower in “hERG current change (%, negative = inhibition) at 10uM” value: -0.495% for the first, -56.5% for the second.

Compared with `COC(=O)Cc1[nH]nc2c1C(c1c[nH]c3ccccc13)C(C#N)=C(N)O2` (centres unmarked), `CSCC[C@H](NC(=O)COc1ccc(Cl)cc1Cl)c1nc2ccccc2[nH]1` is lower in “hERG current change (%, negative = inhibition) at 10uM” value: 17.8% for the first, 14.7% for the second.

Compared with `C=CCC1(N(C(C)=O)c2ccccc2)CCCCC1`, `Nc1nnc(SCC(=O)NC2CCCCC2)n1-c1ccccc1` is higher in “hERG current change (%, negative = inhibition) at 10uM” value: 5.28% for the first, 6.78% for the second.

Compared with `CSC(=NC#N)N1CCN(c2ccc(Cl)cc2)CC1`, `CSC(=NC#N)N1CCN(c2ccccc2)CC1` is higher in “hERG current change (%, negative = inhibition) at 10uM” value: -38.3% for the first, -2.95% for the second.

Going from `O=C(Nc1ccc2c(c1)OCO2)c1cnn2c1NC(c1ccco1)CC2C(F)(F)F` (centres unmarked) to `CCn1c(SCC(=O)Nc2ncc(C(F)(F)F)cc2Cl)nnc1-c1ccccc1`, the “hERG current change (%, negative = inhibition) at 10uM” value falls from -4.57% to -12.6%.

First: CCc1c(O)nc(SCC(=O)Nc2cc(C)on2)n(-c2ccccc2)c1=O
Second: Cc1occc1-c1nnc(SCC(=O)NC2CCCC2)n1-c1ccccc1
The “hERG current change (%, negative = inhibition) at 10uM” value of the first is higher: 3.39% for the first, -74.8% for the second.

Compared with `COc1cccc(-n2c(SCC(=O)NC3CCCC3)nnc2-c2ccco2)c1`, `COc1cccc(-n2c(SCC(N)=O)nnc2-c2ccco2)c1` is higher in “hERG current change (%, negative = inhibition) at 10uM” value: -73.7% for the first, 13.7% for the second.

Compared with `C=CCn1c(SCC(=O)NC2CC2)nnc1-c1cccc(OC)c1`, `CCn1c(SCC(=O)NC2CC2)nnc1-c1cccc(OC)c1` is lower in “hERG current change (%, negative = inhibition) at 10uM” value: 2.24% for the first, -66.6% for the second.

Going from `O=C(CSc1nnc(Cc2cccs2)n1-c1ccccc1)NC1CCCCC1` to `CCn1c(Cc2cccs2)nnc1SCC(=O)NC1CC1`, the “hERG current change (%, negative = inhibition) at 10uM” value rises from -62.5% to -1.49%.

Compared with `CCn1c(SCC(=O)Nc2ncc(C(F)(F)F)cc2Cl)nnc1-c1cccc(C)c1`, `Cn1c(SCC(=O)Nc2ncc(C(F)(F)F)cc2Cl)nnc1-c1ccc(Cl)cc1` is higher in “hERG current change (%, negative = inhibition) at 10uM” value: -69.9% for the first, -30.8% for the second.

First: CCn1c(SCC(=O)NC2CC2)nnc1-c1ccc(OC)cc1
Second: CCn1c(SCC(=O)NC2CCCC2)nnc1-c1ccoc1C
The “hERG current change (%, negative = inhibition) at 10uM” value of the first is higher: 17.4% for the first, 14% for the second.

Going from `Nn1c(N2CCCCC2)nc2ccccc21` to `CCCNC(=O)N1CCC(c2nc3ccccc3s2)CC1`, the “hERG current change (%, negative = inhibition) at 10uM” value falls from 6.16% to -16.8%.

Compared with `Cc1cc(C(=O)N/N=C2\CCCC(C)C2)n[nH]1` (centres unmarked), `Cc1ccc(C)c(NC(=S)N2CCC(NC(=O)C3CCCCC3)CC2)c1` is lower in “hERG current change (%, negative = inhibition) at 10uM” value: 11% for the first, 4.41% for the second.

First: CCC1=C(c2ccc(C)cc2)S(=O)(=O)N=C1N1CCC(C(=O)NCCCN2CCCCC2)CC1
Second: Cc1cccc(-n2c(SCC(=O)NC3CCCC3)nnc2-c2ccoc2C)c1
The “hERG current change (%, negative = inhibition) at 10uM” value of the first is higher: 20.5% for the first, -83.2% for the second.

Going from `CCN(CC)CC(=O)Nc1nc(-c2ccc(Cl)cc2)cs1` to `COC(=O)c1ccc(COc2ccc(Cl)cc2)o1`, the “hERG current change (%, negative = inhibition) at 10uM” value rises from -35.8% to 2.11%.

Compared with `CCOc1ccccc1-n1c(SCC(=O)NC2CCCC2)nnc1-c1ccoc1C`, `Cc1occc1-c1nnc(SCC(=O)NC2CCCC2)n1C` is higher in “hERG current change (%, negative = inhibition) at 10uM” value: -24% for the first, 15.5% for the second.

Compared with `COc1ccc(NC(=O)COc2ccc(-c3nn(C)c(=O)c4ccccc34)cc2)cc1`, `CCOc1cc(C2Nc3ccccc3C(=O)N2c2ccccc2OC)ccc1O` (centres unmarked) is lower in “hERG current change (%, negative = inhibition) at 10uM” value: 18.2% for the first, 1.46% for the second.

First: S=C(NCc1cccnc1)Nc1cccc(Cl)c1
Second: Cc1ccc(C2=C/C(=C\c3cccnc3)C(=O)O2)cc1
The “hERG current change (%, negative = inhibition) at 10uM” value of the first is lower: -9.78% for the first, 30.8% for the second.

Compared with `CC(C)CC(=O)N(c1ccc(F)cc1)C1C=CS(=O)(=O)C1` (centres unmarked), `CSCC[C@H](NC(=O)C(C)Oc1ccc(Cl)cc1)c1nc2ccccc2[nH]1` (some centres unmarked) is lower in “hERG current change (%, negative = inhibition) at 10uM” value: 14.4% for the first, -7.16% for the second.

First: CC(=O)N1N=C2C3CCN(CC3)C2C1c1ccc(Br)cc1 (centres unmarked)
Second: C/C=C/c1ccccc1OCc1ccc(C(=O)O)o1
The “hERG current change (%, negative = inhibition) at 10uM” value of the first is lower: 4.62% for the first, 20% for the second.

Compared with `Cc1cc(C)n2nc(NCc3cccc(Br)c3)nc2n1`, `COc1cccc(CNc2nc3nc(C)cc(C)n3n2)c1` is higher in “hERG current change (%, negative = inhibition) at 10uM” value: -70% for the first, -15.6% for the second.

First: COc1ccc(CNc2nc3nc(C)c(Cl)c(C)n3n2)cc1
Second: COc1cccc(CNc2nc3nc(C)c(Cl)c(C)n3n2)c1
The “hERG current change (%, negative = inhibition) at 10uM” value of the first is higher: 2.05% for the first, -57.9% for the second.

Going from `CCOc1cc(N2CCOCC2)c(OCC)cc1NC(=O)COC(=O)c1cc(C)cc(C)c1` to `COc1c2ccccc2c(OC)c2ccccc12`, the “hERG current change (%, negative = inhibition) at 10uM” value rises from -3.29% to 12.9%.
